Here are results for 174 sequences from PMC6212790, “How bacterial xenogeneic silencer rok distinguishes foreign from self DNA in its resident genome”.

The full ranking holds about 33,000 sequences; the median of “e-score” is about -0.037, and the highest 2% start at about 0.34. The sample as a whole holds a higher share of the highest values than the screen did.

This experiment concerns the target T1, GST-Rok (full length) (Bacillus subtilis subsp. subtilis str. …, UniProt O34857 1-191).
T1 sequence: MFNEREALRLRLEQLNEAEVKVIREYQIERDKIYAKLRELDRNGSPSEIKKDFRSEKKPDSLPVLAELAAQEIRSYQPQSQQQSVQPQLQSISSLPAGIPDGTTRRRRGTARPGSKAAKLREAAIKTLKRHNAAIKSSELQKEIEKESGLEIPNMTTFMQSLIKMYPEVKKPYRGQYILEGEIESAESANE
Kind of experiment: protein binding microarray; Rok is a gene silencer of Bacillus subtilis; high values mean tight binding. The note with it: protein: recombinant; tags: GST (pTH5325, pDEST15-Magic modified); dsDNA, one strand shown. In short, it runs like this: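 Each has a 25-mer constant primer and a 35-mer variable part from a de Bruijn sequence of order 10, covering every non-palindromic 8-mer at least 32 times (palindromic 16). Preference for each 8-mer is given as a rank-based, unitless enrichment score (E-score). Its range runs from 0.5 (most favored) to −0.5 (most disfavored).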
As to AGATAGAG, the binding signal was 0.026 E-score. Turning to AGCTGCAC, the binding signal is 0.104 E-score. With AGAATCTC, the binding signal came out at 0.0678 E-score. For ATGATAGG the value was 0.0932 E-score. As to TAAATAAA, the binding signal amounted to 0.231 E-score. Consider AATAGCTG, for which the binding signal is 0.206 E-score.

As to ATTACCTC, the binding signal was 0.167 E-score. In the case of GATCTCAA, the binding signal is -0.162 E-score.

For the sequence ACACTACA, the binding signal amounted to 0.276 E-score.

On to ATAACTAA, for which the binding signal is 0.26 E-score.

For the sequence CTCTATAC, the binding signal was 0.033 E-score.

Take CTTGCGGC: the binding signal stood at -0.19 E-score. For the sequence CGATATTC, the binding signal is 0.194 E-score. Take AAAGTACG: the binding signal is 0.22 E-score. Regarding CCGCGTCG, the binding signal was determined as 0.0351 E-score. On to TAGTAGAA, for which the binding signal is 0.439 E-score. For AAAACTGT, the binding signal amounted to -0.0241 E-score. For TCAACGAA, the binding signal amounted to 0.0593 E-score. For ACGGAGCG, the binding signal was determined as -0.13 E-score. CGCTACTA: the binding signal was 0.28 E-score. For CTAACGCA, the binding signal was 0.101 E-score.

Consider GTTGGCGA, for which the binding signal stood at -0.0273 E-score. Regarding CAATTCTA, the binding signal is 0.278 E-score.

On to CCTCCAAC, for which the binding signal came to -0.135 E-score.

In the case of TATAACCA, the binding signal was 0.27 E-score.

Take ATTACTAG: the binding signal was determined as 0.398 E-score. On to CTAATCAA, for which the binding signal is 0.165 E-score. Turning to ATGGTATA, the binding signal came to 0.381 E-score. On to ATAACTAT, for which the binding signal was found to be 0.407 E-score. In the case of CACTACCG, the binding signal amounted to 0.0654 E-score. Consider GTTGGTTA, for which the binding signal came out at 0.26 E-score. With ACATAACC, the binding signal stood at 0.0404 E-score. On to GCATGTTA, for which the binding signal is 0.0472 E-score. ATAGTAAC: the binding signal worked out at 0.366 E-score. In the case of CATGGTAG, the binding signal is 0.168 E-score. Regarding AATCTACT, the binding signal worked out at 0.432 E-score. In the case of TACCGCCA, the binding signal came out at 0.0353 E-score.

Take AATACAAA: the binding signal is 0.206 E-score.

As to ACTCTACT, the binding signal was 0.27 E-score. As to AATATATA, the binding signal was 0.469 E-score. ACGCCAAT: the binding signal is -0.0858 E-score. Take GGAAACGA: the binding signal was -0.156 E-score.

For the sequence CTCATAAG, the binding signal worked out at -0.129 E-score.

Turning to ATGAGGCG, the binding signal came out at -0.173 E-score.

Take CAAATATC: the binding signal was 0.285 E-score.

On to GATAGCTA, for which the binding signal was determined as 0.35 E-score. Consider ATAGGTAG, for which the binding signal worked out at 0.41 E-score.

Turning to GTTATAGA, the binding signal stood at 0.11 E-score. For ATGTACAA the value was 0.311 E-score.

Turning to ATTCGTTA, the binding signal is 0.228 E-score. As for TATAGTAA, the binding signal is 0.389 E-score. For ATCTAATC the value was 0.351 E-score; for AAATATTG, 0.295 E-score; for TTTAGAAA, 0.183 E-score. For ACGTTAAG the value was -0.0138 E-score. Next, CGTCGCGC: 0.0557 E-score. Consider ATTATCTC, for which the binding signal was -0.0512 E-score.

AATATAAC: the binding signal is 0.193 E-score. Regarding ATTGATCG, the binding signal is 0.0726 E-score. For the sequence AAGTACTC, the binding signal is 0.165 E-score.

For GTATACTA, the binding signal was determined as 0.378 E-score. Turning to CCTAATTC, the binding signal stood at 0.0288 E-score.

As for AGTATACC, the binding signal is 0.164 E-score.

Turning to GATAGAAC, the binding signal was 0.278 E-score. As for AGAGACAC, the binding signal was 0.0712 E-score. As for GCGGATCA, the binding signal was -0.193 E-score. TAGTAGGA: the binding signal is 0.209 E-score.

Turning to GTTCTACA, the binding signal was 0.265 E-score. As for AGGAATTC, the binding signal came to -0.159 E-score. Next, GATACCTA: 0.34 E-score. Next, CAAAGCTC: -0.0842 E-score; CTTATAGA: 0.112 E-score.

Turning to ACTGTGGA, the binding signal was -0.123 E-score. For the sequence ATACTGTA, the binding signal is 0.34 E-score. For ACTACTTC, the binding signal was 0.193 E-score. Next, CTATATCA: 0.231 E-score; AGAGTCGA: -0.0761 E-score. AACTAAGA: the binding signal worked out at 0.138 E-score. Consider AGGGTACG, for which the binding signal is -0.168 E-score. Regarding ACTATTAG, the binding signal stood at 0.244 E-score.

On to AGGTCCAG, for which the binding signal is -0.187 E-score.

Consider TAATTATA, for which the binding signal was 0.385 E-score.

For AAAGAAAG, the binding signal came out at 0.132 E-score. For AAATCTAA the value was 0.157 E-score. On to AGCGGTAT, for which the binding signal is 0.321 E-score. Next, TAACACTA: 0.284 E-score; CCGCTAGG: -0.19 E-score; ACCTACAG: 0.0467 E-score.

CGTGCGAG: the binding signal is -0.181 E-score. For the sequence CTACTATA, the binding signal stood at 0.399 E-score. Next, AGTTACGA: 0.167 E-score. As to GTAATCCA, the binding signal was 0.00713 E-score. Next, GTCCTGTA: -0.0798 E-score; AATGTATG: 0.272 E-score. For ACAGTATA, the binding signal was 0.343 E-score. As to AACATACA, the binding signal amounted to 0.355 E-score. Regarding CAGTAGAA, the binding signal was 0.391 E-score.

For AGTCCAAA, the binding signal was -0.0624 E-score. For CCGTAGAA the value was 0.32 E-score; for ATGATATG, 0.172 E-score. As to ACATTAAA, the binding signal came out at 0.108 E-score. With CAAACTAA, the binding signal was 0.378 E-score.

As for ATTTATGG, the binding signal was 0.218 E-score.

For AACTAGGG, the binding signal was -0.00258 E-score. For ATATGGAG the value was 0.202 E-score.

Turning to CGCTCTGA, the binding signal stood at -0.0888 E-score. For the sequence GCATTAGA, the binding signal was 0.129 E-score. As for GAATTTAC, the binding signal was 0.268 E-score. Consider ATGTCGCG, for which the binding signal was -0.0435 E-score.

As for CACTAGTG, the binding signal worked out at 0.0643 E-score.

For the sequence GATAGATA, the binding signal came to 0.368 E-score. As to AAAAGGAG, the binding signal was -0.188 E-score.

Regarding GGTTGTAC, the binding signal is 0.114 E-score. Take GGTTACTA: the binding signal is 0.163 E-score. Next, ACGTAGAT: 0.222 E-score; AATGACAA: 0.16 E-score.

In the case of AATTATAA, the binding signal stood at 0.361 E-score. Next, AGACTAGA: 0.173 E-score; GACAAATC: -0.0534 E-score; ACTAGTAG: 0.426 E-score.

For the sequence CTAGGTCA, the binding signal was -0.0595 E-score.

On to AGCACTAA, for which the binding signal worked out at -0.126 E-score. In the case of ATGTGCTA, the binding signal is 0.222 E-score. Consider AATCTATC, for which the binding signal was 0.377 E-score. Take AATGTATA: the binding signal was determined as 0.388 E-score. With AGTCTGAC, the binding signal is -0.198 E-score. ACTATCTC: the binding signal was 0.128 E-score. Next, ATATCCTA: 0.36 E-score; ATATATAG: 0.416 E-score; AGGATTCA: -0.117 E-score. In the case of CCTAACAG, the binding signal is 0.0291 E-score.

Take TACTAGCA: the binding signal was 0.243 E-score. In the case of CTTATGAC, the binding signal is 0.247 E-score. For CCTCGATA the value was -0.188 E-score. Turning to TAATACGA, the binding signal was found to be 0.377 E-score. Turning to CCTACCTC, the binding signal turned out to be 0.0499 E-score. For CTGGTAAC, the binding signal turned out to be 0.176 E-score. Take CAAAAAGA: the binding signal was -0.0731 E-score. For the sequence ACGCGGCA, the binding signal was determined as -0.129 E-score. With CGATAGAC, the binding signal is 0.0161 E-score. As to CCTAGTCG, the binding signal came to -0.13 E-score. As to ATACTGAA, the binding signal stood at 0.103 E-score. Next, TCGCACAA: 0.0863 E-score; ATCTCTAA: 0.0544 E-score; ACCTACCA: 0.248 E-score. Regarding CTAAGGCC, the binding signal came to -0.158 E-score. GTACTGTA: the binding signal was determined as 0.155 E-score. As for AGTTGCGA, the binding signal worked out at 0.0582 E-score. Next, ATTAGGCC: -0.131 E-score; GAACTTCA: 0.0379 E-score; TATATCGA: 0.304 E-score. Next, ACTACTCT: 0.184 E-score; AAAGCCGG: -0.147 E-score. GGTAGTTA: the binding signal worked out at 0.413 E-score. As to AAGGCGGT, the binding signal is -0.0994 E-score.

For CCAAACTA, the binding signal is 0.364 E-score. With CTAGCTTA, the binding signal was 0.26 E-score. As to CTCGCTAA, the binding signal turned out to be -0.0951 E-score.

Consider GTAACTAA, for which the binding signal was 0.304 E-score. Next, AGGAGGAA: -0.159 E-score; AATGTACA: 0.347 E-score; CACGCTTA: -0.0251 E-score. For AGCTATCA, the binding signal worked out at 0.336 E-score. For the sequence AATAGTTG, the binding signal is 0.313 E-score. With CCATTTAC, the binding signal came to 0.0848 E-score.

CATTAGTA: the binding signal came out at 0.227 E-score. Consider CATAGATA, for which the binding signal turned out to be 0.3 E-score. As to GTGACAAC, the binding signal is -0.0442 E-score. Regarding CGATACGA, the binding signal is -0.0427 E-score.

Take ACTATCAA: the binding signal is 0.337 E-score. Regarding GATACATC, the binding signal was 0.186 E-score. For ATTTACTG the value was 0.287 E-score. Next, AGTAGTAC: 0.336 E-score; AGAAGTAT: 0.334 E-score.
